Rows were chosen to be rich in hits. Some 4% of all compounds tested hit in one or more screens of this group.
KKLEB tox: reduces viability of KKLEB cystic fibrosis airway cells; activity change (cytotoxicity), % at 5 µM; KKLEB CF airway cells viability, ATPlite luminescence, overnight; hits give low values; cells stimulated with P. aeruginosa culture filtrate; AID 602141; 360,000 compounds, 0.36% hits;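 active means corrected activity change at or below -50% at 5 µM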
HIF-2a inh: blocks HIF-2a reporter activity; inhibition, % at 18.8 µM; AID 624352; 360,000 compounds, 0.72% hits; 786-0 RCC cells HIF-2a reporter, luciferase luminescence, overnight;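 active means inhibition of the luminescence signal of 40% or more relative to plate controls, in a single-dose primary screen at 18.75 µM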
CF NFkB inh: blocks PAF-induced NF-kB reporter in cystic fibrosis cells. KKLEB NF-kB-GFP reporter, GFP fluorescence overnight. inhibition, % at 5 µM. 360,000 compounds, 0.86% hits. AID 588850;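 active means at least 50% inhibition at 5 µM, scaled per plate between neutral and stimulator controls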;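 further: PAF is a Pseudomonas aeruginosa culture filtrate used as stimulus; plate controls were PAF-stimulated DMSO wells for no effect and unstimulated DMSO wells for full effect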
Peg3 promoter: inhibitors of Peg3 promoter. HeLa PEG-Prom luciferase reporter, luminescence, overnight. inhibition, % at 20 µM. 360,000 compounds, 1.7% hits. AID 588405;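 active means inhibition of at least 50% at 20 µM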
TROY signal inh: inhibitors of TROY-dependent NF-kB signaling; Q293 LMP1-TROYcd NF-kB luciferase reporter, 4 h; inhibition, % at 10 µM; 360,000 compounds, 0.98% hits;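 active means compounds whose plate-normalised and pattern-corrected inhibition of the luciferase reporter signal at the single screening dose is 50% or more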
TWEAK-Fn14 inh: TWEAK-Fn14 signaling inhibition. TWEAK-stimulated Fn14 reporter cells, luciferase luminescence, 8 h. inhibition, % at 10 µM. 360,000 compounds, 2% hits. AID 1159606; in the data active means inhibition above about 50%
An asterisk follows results filed as active.

SMILES | KKLEB tox | HIF-2a inh | CF NFkB inh | Peg3 promoter | TROY signal inh | TWEAK-Fn14 inh
Clc1ccccc1OCCn1nnc2ccccc21 | -12 | -255 | -9 | -243 | -16 | 95*
CC1=C([N+](=O)[O-])C(c2cccc(Br)c2)C2=C(N1)c1ccccc1C2=O (stereo not drawn) | -56* | 17 | 35 | 38 | -11 | 2
O=C(O)c1[nH]c2ccc(Br)cc2c1CCN1C(=O)c2cccc([N+](=O)[O-])c2C1=O | 6 | 11 | 2 | 9 | 0 | -17
CCOC(=O)c1ccccc1NC(=O)c1ccc(Cl)c(S(=O)(=O)N2CCOCC2)c1 | 13 | -26 | -24 | 8 | -12 | 13
Clc1ccccc1Nc1nnc(-c2ccncc2)s1 | -27 | -10 | 28 | -32 | 60* | 89*
O=C(c1cc(-c2ccc(Cl)c(Cl)c2)on1)N1CCCCCC1 | 7 | -262 | -17 | -371 | -27 | -19
CCOC(=O)c1sc2ncn(/N=C/c3ccc(O)cc3)c(=O)c2c1C | 0 | -44 | 5 | -39 | -2 | 0
CCOc1ccc(C(=O)CCc2nc3ccccc3s2)cc1 | 15 | -176 | 0 | -39 | 54* | 46
Clc1ncnc2c1oc1ccccc12 | 3 | -233 | -4 | -227 | -22 | -18
CCc1ccc(C(=O)CN2C(=O)C(C)N(c3ccc(C)cc3)C2=O)cc1 (stereo not drawn) | 3 | -48 | 5 | -50 | -14 | -8
O=C(Nc1nc(-c2ccc(Cl)cc2)cs1)NC1CCCCC1 | -20 | -28 | 15 | 0 | 58* | 68*
Cc1ccccc1OCC(O)Cn1c(=N)n(Cc2ccccc2)c2ccccc21 (stereo not drawn) | -10 | 10 | 9 | 110* | 11 | 0
CCOc1cc(C(=O)OCC(=O)c2cc(C)n(CC3CCCO3)c2C)ccc1OCC(=O)N1CCOCC1 (stereo not drawn) | 2 | -59 | 11 | -50 | -7 | 9
CCCCCCCC/C=C\CCCCCCCC(=O)NCCO | 27 | -2 | 11 | -10 | 10 | 6
COc1cccc(NC(=O)Nc2nc(SC)ns2)c1 | -3 | -279 | 40 | -280 | -10 | 56*
O=C1/C(=C/c2ccc(O)cc2)CCc2ccc([N+](=O)[O-])cc21 | -9 | -23 | -9 | -10 | -13 | -50
COc1ccc2nc(SCCOC(=O)Nc3ccc(Cl)cc3)nc(C)c2c1 | -7 | 11 | -6 | 14 | 35 | 51*
CC(=O)Nc1sc(C)c(C)c1C(=O)OCC(=O)Nc1ccccc1 | -5 | -37 | 4 | 18 | -39 | -25
Cc1cccc(Nc2nc(NCc3ccco3)c3ccccc3n2)c1 | -5 | -86 | 18 | 85* | 30 | 86*
Cc1cccc(OCc2nc(-c3ccc(Br)o3)no2)c1 | 1 | -162 | 7 | -92 | -50 | -13
Cc1cc(F)ccc1S(=O)(=O)N1CCCCC1CCNC(=O)C(=O)NCCN1CCOCC1 (stereo not drawn) | -8 | 16 | 8 | 9 | 15 | -16
O=C(c1ccccc1Cl)N(C(=O)c1ccccc1Cl)c1nccc(-c2cccs2)n1 | 4 | -27 | 5 | -83 | 67* | 77*
COc1cc([N+](=O)[O-])cc(/C=C2/SC(=S)N(Cc3ccccc3)C2=O)c1O | -11 | -49 | 22 | 51* | 48 | 70*
ClCc1nc2ccccc2n1Cc1ccccc1 | 0 | 21 | 11 | 107* | -6 | -2
COCC(C)NCc1ccccc1C (stereo not drawn) | -3 | 0 | 16 | 5 | -5 | -10
COc1ccccc1C(=O)Nc1nc2cc3c(cc2s1)OCCO3 | -27 | -230 | -13 | -234 | -11 | 11
O=c1c2ccccc2ncn1-c1ccc2c(c1)OCCO2 | 7 | -55 | 3 | -59 | -4 | 51*
Nc1cc2ccccc2oc1=O | 1 | 10 | -2 | -35 | 10 | 16
Cc1c2ccccc2c(C)c2c1ccc1ccccc12 | 14 | -68 | 0 | 69* | -74 | -1

Bioassay records as filed in PubChem.
